Screening data deposited in PubChem BioAssay by National Center for Advancing Translational Sciences (NCATS).
Cycloheximide cs – Cycloheximide Counterscreen for Small Molecule Inhibitors of Shiga Toxin | cell reporter, cycloheximide protein synthesis inhibition counterscreen | max response, % | hit rate 12% among 300,000 | AID 2314, 2010; in the data active means max response mostly above about 13%, no sharp cut-off; inactive means mostly below about 14%; further: read at 38.3 µM for the half of the compounds with a filed dose; 0% is about no effect
Pf growth 96h – Primary qHTS for delayed death inhibitors of the malarial parasite plastid, 96 hour incubation | P. falciparum luciferase reporter growth, 96 h | Potency, µM (titrated, usually from 28.7 µM), for inactives: at the top dose activity change, negative = inhibition, usual class: inhibitors | hit rate 6.9% among 320,000 | AID 504834, 2011; further: potency means the concentration at half of the fitted maximal effect; on the % scale 0 is the no-effect control and ±100 the full control effect
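Infected RBCs, 2% Hct / 0.05% parasitemia final; luciferase-reporter P. falciparum; cpd 96 h, 37 C, 5% CO2; luciferase detection reagent; luminescence.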
Shiga inhibitor – A qHTS for Small Molecule Inhibitors of Shiga Toxin | Vero cells, Shiga toxin protein synthesis inhibition reporter | inhibition, % at 38.7 µM | hit rate 9.2% among 290,000 | AID 2315, 2010; in the data active means inhibition mostly above about 28%, no sharp cut-off; inactive means mostly below about 43%; further: 0% is about no effect
Pf growth 48h – Primary qHTS for delayed death inhibitors of the malarial parasite plastid, 48 hour incubation; P. falciparum luciferase growth in erythrocytes, 48 h; Potency, µM (highest dose often 28.7 µM), for inactives: top-dose activity change, negative = inhibition, hits mostly inhibitors; hit rate 5.9% among 310,000; AID 504832, 2011; further: potency means the concentration at half of the fitted maximal effect; on the % scale 0 is the no-effect control and ±100 the full control effect
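First compound was added to culture medium, then infected red cells at 0.1% parasitemia and 2% hematocrit (final). After incubation at 37 C under 5% CO2, luciferase detection reagent was dispensed and light output recorded.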
HCMV inh – qHTS Assay for inhibitors of the human cytomegalovirus (HCMV). HFF cells, HCMV-luciferase reporter, 72 h; active compounds read low. AID 1259415, 2018. activity change, negative = inhibition, % at 57.5 µM. hit rate 4.5% among 410,000; in the data active means activity change below about -60%; inconclusive means no clear call, values can overlap the other calls; inactive means above about -39%; further: on the % scale 0 is the no-effect control and ±100 the full control effect
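HFF cells seeded 16 h at 37C, treated with compounds, infected with luciferase-reporter HCMV at MOI 1 PFU/cell; luciferase read at 72 h post infection, normalized to buffer-only and Salinomycin controls.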
Active calls of the source: *; i = inactive; ? = inconclusive; nt = no result shown. This is a sample that favours compounds with a hit; in the whole collection about 20% have one here. Unless noted, the call rests on the fitted dose curve; in most records, active means well fitted inhibition curve with a large enough effect; inconclusive means small, poorly fitted or top-dose-only effect, or another doubt; inactive means no such curve, though single readings can be large or run the other way.

SMILES	Cycloheximide cs	Pf growth 96h	Shiga inhibitor	Pf growth 48h	HCMV inh
CCCn1c(N)c(N(CCOC)C(=O)CSCC(=O)Nc2cccc(C)c2)c(=O)[nH]c1=O	nt	-1.7%	nt	-3.7%	-12.0
c1ccc2c(c1)nnn2Cn1nnc2ccccc21	nt	nt	nt	nt	-63.0*
Cc1cccc(-c2noc(-c3ccc(N4CCOCC4)c([N+](=O)[O-])c3)n2)c1	nt	nt	nt	nt	-22.7
CCCCN1C(C(=O)c2ccccc2)=C(OC(C)=O)c2ccccc2S1(=O)=O	nt	nt	nt	nt	-107.6*
O=C(/C=C/c1ccccc1)Nc1sc2c(c1C(=O)O)CCC2	25.4*	71.8%	40.7*	50.2%	-24.6
C#Cc1ccc([C@H]2C=C(C(=O)N3CCN(Cc4ccc5c(c4)OCO5)CC3)O[C@@H](OCC)[C@@H]2CCCO)cc1	1.0	4.15µM*	-4.1	4.15µM*	?
COC(=O)c1ccc(N=Nc2c(C)[nH]n(-c3ccccc3)c2=O)cc1	1.5	-100.2%	-9.9	22.0%	0.4
O=C1OC(c2cccs2)=N/C1=C\c1ccc(-c2ccccc2Cl)o1	-0.4	24.8%	-2.4	26.9%	25.2
COc1ccc(C(=O)Nc2c(C)csc2C(=O)O)cc1	-0.5	?	-18.6	6.1%	-1.8
CCCCn1c(N)c(N(Cc2ccccc2OC)C(=O)c2cc(CC)c(C)s2)c(=O)[nH]c1=O	nt	?	nt	13.1µM*	-11.0
O=C(/C=C/Nc1ccccc1Br)c1ccccn1	-7.0	?	-20.5	-71.5%	-85.4*
O=c1[nH]c(SCc2ccc([N+](=O)[O-])cc2)nc2[nH]ncc12	11.9	7.38µM*	33.5	?	-11.3
CCOc1ccc(Cl)cc1/C=N/NC(=O)c1ccccc1	28.9*	-20.1%	65.3*	34.8%	?
Cc1ccc(-c2csc(N(C)C(=O)c3c(C)nn(-c4ccccc4)c3Cl)n2)cc1	-0.4	?	-6.7	11.7µM*	-34.9
Cc1ccc(NC(=O)Cn2c(=O)n(CCc3ccccc3)c(=O)c3c4c(sc32)CCCC4)c(C)c1	nt	nt	nt	nt	-4.1
CCOC(=O)N1CCC(NC(=O)c2ccc(CS(=O)c3cccc(Cl)c3)o2)CC1 (centres undefined)	-3.4	9.28µM*	7.4	-0.1%	9.0
COCCOCCn1c(CCCO)nc2ccccc21	-3.1	-15.8%	-8.5	4.1%	13.9
CC1CCCCN1C(=O)C(=O)c1cn(CC(=O)N2CCCCCC2)c2ccccc12 (centres undefined)	-0.6	13.1µM*	-6.2	?	1.7
O=c1oc2ccccc2c2c1C1O[C@](c3ccsc3)(Cc3ccccc31)O2	4.9	?	i	1.69µM*	nt
COc1cnn(-c2cc(Oc3ccc(C)cc3)ncn2)c(=O)c1Cl	-1.1	-2.9%	-6.0	nt	-33.4
COc1ccc(NC(=O)Cn2c(=O)n(-c3ccc(OC)cc3OC)c(=O)c3c(C)c(C)sc32)cc1	-1.4	11.7µM*	-9.1	?	-28.9
O=C(NOCc1ccccc1)c1coc(-c2ccccc2)n1	nt	nt	nt	nt	4.3
COc1ccc(-c2cc3ccc(O)cc3oc2=O)cc1OC	31.8*	36.3%	68.1*	54.4%	0.0
Cc1cccc(/C=N\NC(=O)c2csnn2)c1	74.1*	-7.5%	88.5*	50.2%	59.5
CCn1c(C)cc2c(c1=O)C(c1ccccc1)C(C(=O)OC)=C(N)O2 (centres undefined)	-4.0	278.2%	21.5	3.4%	23.5
SMILES	Cycloheximide cs	Pf growth 96h	Shiga inhibitor	Pf growth 48h	HCMV inh
CCN(Cc1ccccc1)C(c1ccc(C)cc1)c1nnnn1C(C)(C)CC (centres undefined)	1.0	136.6%	-13.4	13.1µM*	-23.1
CCOC(=O)NC(C)N1C(=O)C2C3C=CC(C3)C2C1=O (centres undefined)	-3.3	4.4%	10.6	18.5%	?
Cc1cccc(NC(=O)N2CCN(Cc3ccc(Cl)cc3)CC2)c1	-1.7	?	-5.0	12.9%	-62.9*
O=C(Cc1ccccc1)Nc1cccc(-c2nc3ncccc3o2)c1	5.1	nt	21.7	-5.4%	-11.4
CC(=O)N(/N=C/c1ccc([N+](=O)[O-])o1)c1nc2ccccc2c(=O)n1-c1ccccc1	1.0	-7.3%	6.1	-7.3%	-63.7*
CS(=O)(=O)c1ccc(C(=O)OCc2nnc(-c3ccccc3)o2)cc1[N+](=O)[O-]	24.6*	1.8%	21.0	0.0%	8.1
CC1CCCCN1CCCNC(=O)Cn1c(=O)c2cccn2c2ccccc21 (centres undefined)	-1.2	?	-3.8	14.4%	-23.0
Cc1ccc(OCC(=O)OCC(=O)Nc2ccc3c(c2)OCO3)cc1C	nt	nt	nt	nt	-19.1
COc1ccc(Cl)cc1NC(=O)CNCC(c1ccccc1)N(C)C (centres undefined)	-1.0	-12.6%	16.1	-0.7%	7.6
CS(=O)(=O)c1ccccc1COC(=O)Nc1ccc(Cl)cc1	20.9*	46.5%	36.1	35.9%	18.8
O=C(COC(=O)c1cccc(S(=O)(=O)NCc2ccccc2)c1)c1ccccc1	18.9*	-9.5%	56.7*	10.0%	-21.6
